Assay results published in PubChem BioAssay (EPA / NIEHS).
Where “and” joins values, the source holds several entries; their conditions need not be identical. Identical values can stand only once. Results filed as inconclusive are left out. Where a structure was tested more than once in an assay, its records may differ in their call. Calls of active or inactive are those of the source. The calls were made as follows, unless noted: active = hit-call score of the fitted dose curve at least 0.9, where 1 is the maximum; inconclusive = response in the unintended direction; inactive = score below 0.9.

System: not listed separately
Test: CCTE_Deisenroth_AIME_384WELL_CTox_Active: Cytotoxicity Assessment (CTOX) in CCTE's 384-well Estrogen Receptor Transactivation Assay with AIME metabolic competence (metabolism positive), Deisenroth Lab (AID 2284037);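 also: chemicals first conditioned 2 h by alginate-bound induced rat liver S9 before cells; activity means signal loss indicating cell death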
Procedure, shortened: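 Cytotoxicity in VM7Luc4E2 breast cells, 24 hour, measured as protease-substrate fluorescence loss, after 2-hour metabolic conditioning with induced rat hepatic S9 in alginate microspheres. Concentrations 0.002 - 200 uM, 10 points, bidirectional fitting.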

Compound | outcome | AC50
OCC1CO1 (configuration not stated) | inactive | 
Nc1cc2c3c(c1)C(c1ccccc1)=N[C@@H](NC(=O)c1cccnc1)C(=O)N3CC2 | inactive | 
CCCCOCC1CO1 (configuration not stated) | inactive | 
c1ccc(OP(Oc2ccccc2)Oc2ccccc2)cc1 | inactive | 
CCCCc1ccc(O)cc1 |  | 158 µM (active)
ClC(Cl)c1ccccc1 | inactive | 
CCCCN(CCCC)SN(C)C(=O)Oc1cccc2c1OC(C)(C)C2 | inactive | 
CC(C)(C)OOC(C)(C)C | inactive | 
Nc1ccc(Cl)cc1 | inactive | 

Biological target: Estrogen receptor (Homo sapiens) (UniProt P03372)
Sequence (P03372 whole entry, looked up): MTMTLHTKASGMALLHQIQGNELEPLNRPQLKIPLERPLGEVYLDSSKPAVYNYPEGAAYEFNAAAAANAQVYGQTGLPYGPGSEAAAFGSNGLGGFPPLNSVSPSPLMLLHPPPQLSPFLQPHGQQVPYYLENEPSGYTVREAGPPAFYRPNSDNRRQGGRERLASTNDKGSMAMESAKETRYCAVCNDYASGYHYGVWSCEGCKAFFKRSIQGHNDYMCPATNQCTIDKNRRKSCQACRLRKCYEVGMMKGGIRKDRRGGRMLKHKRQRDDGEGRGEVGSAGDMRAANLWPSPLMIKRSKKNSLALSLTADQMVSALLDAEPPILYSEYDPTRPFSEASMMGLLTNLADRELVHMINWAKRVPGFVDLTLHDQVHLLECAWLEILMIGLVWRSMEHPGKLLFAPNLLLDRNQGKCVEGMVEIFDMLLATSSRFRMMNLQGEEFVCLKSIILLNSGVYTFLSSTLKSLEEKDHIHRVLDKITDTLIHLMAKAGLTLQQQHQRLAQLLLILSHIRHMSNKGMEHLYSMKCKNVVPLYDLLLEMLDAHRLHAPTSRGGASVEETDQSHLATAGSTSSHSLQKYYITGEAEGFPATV
Test: CCTE_Deisenroth_AIME_384WELL_LUC_Inactive: CCTE's 384-well Estrogen Receptor Transactivation Assay without AIME metabolic competence (ERTA luciferase; metabolism negative), Deisenroth Lab (AID 2284038);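 also: hits raise estrogen receptor luciferase signal so potencies reflect agonists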
Procedure, shortened: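 VM7Luc4E2 ER transactivation, luciferase bioluminescence after 24 h, using medium pre-incubated 2 h with S9-free alginate microspheres. Concentrations 0.002–200 uM; gain of signal fitted relative to 17beta-estradiol.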

Compound | outcome | AC50
OCC1CO1 (configuration not stated) | inactive | 
c1nc[nH]n1 | inactive | 
COC(N)=O | inactive | 
Nc1cc2c3c(c1)C(c1ccccc1)=N[C@@H](NC(=O)c1cccnc1)C(=O)N3CC2 | inactive | 
CCC(C)(C)c1ccc(O)cc1 |  | 1.52 µM (active)
CCCCOCC1CO1 (configuration not stated) |  | 19.9 µM (active)
COCCOCCO | inactive | 
CCOS(=O)(=O)OCC | inactive | 
c1ccc(OP(Oc2ccccc2)Oc2ccccc2)cc1 |  | 75.4 µM (active)
CCCCc1ccc(O)cc1 |  | 20.2 µM (active)
O=c1ssc(Cl)c1Cl | inactive | 
ClC(Cl)c1ccccc1 | inactive | 
CCCN(CCC)c1c([N+](=O)[O-])cc(C(C)C)cc1[N+](=O)[O-] | inactive | 
CCCCN(CCCC)SN(C)C(=O)Oc1cccc2c1OC(C)(C)C2 | inactive | 
O=C(O)CF | inactive | 
CC(C)(C)OOC(C)(C)C | inactive | 
Nc1ccc(Cl)cc1 | inactive | 
Cc1cccc(N)c1 | inactive | 

System: not listed separately
Test: CCTE_Deisenroth_AIME_384WELL_CTox_Inactive: Cytotoxicity Assessment (CTOX) in CCTE's 384-well Estrogen Receptor Transactivation Assay without AIME metabolic competence (metabolism negative), Deisenroth Lab (AID 2284039);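 also: cell viability via live-cell protease substrate cleaved to fluorescent probe; cells exposed 24 h to medium preincubated 2 h with alginate-water beads without S9; loss of fluorescence signal means loss of viability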
Procedure, shortened: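 VM7Luc4E2 human breast cells received conditioned medium from a 2 h incubation of chemical with alginate-water microspheres (no S9), then were exposed 24 h. Viability was read as protease-substrate cleavage to a fluorescent probe; loss of signal was fitted bidirectionally over 0.002–200 uM.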

Compound | outcome
OCC1CO1 (configuration not stated) | inactive
c1nc[nH]n1 | inactive
COCCOCCO | inactive
CCOS(=O)(=O)OCC | inactive
c1ccc(OP(Oc2ccccc2)Oc2ccccc2)cc1 | inactive
CCCCc1ccc(O)cc1 | inactive
ClC(Cl)c1ccccc1 | inactive
CCCN(CCC)c1c([N+](=O)[O-])cc(C(C)C)cc1[N+](=O)[O-] | inactive
CCCCN(CCCC)SN(C)C(=O)Oc1cccc2c1OC(C)(C)C2 | inactive
O=C(O)CF | inactive
Nc1ccc(Cl)cc1 | inactive
Cc1cccc(N)c1 | inactive

System: not listed separately
Test: CCTE_Shafer_MEA_dev_active_electrodes_number: CCTE's Neural Network Formation Assay for Number of Active Electrodes, Shafer Lab (AID 2284040);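 as to AC50: potency for loss of active electrodes versus DMSO so lower counts are hits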
Procedure, shortened: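 Counts electrodes per well firing at least 5 spikes/min, recorded on days 5, 7, 9 and 12 in rat cortical cultures dosed continuously from plating (treatment refreshed DIV 5, 9). Value is the area under the curve over recordings, fitted downward relative to DMSO.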

Compound | outcome | AC50
OCC(F)(F)OC(F)(F)C(F)(F)OC(F)(F)C(F)(F)OC(F)(F)F | inactive | 
O=P1(N(CCCl)CCCl)NCCCO1 (configuration not stated) | inactive | 
OCC(F)(F)OC(F)(F)C(F)(F)OC(F)(F)CO | inactive | 
O=C(O)C(F)(F)OC(F)(F)C(F)(F)OC(F)(F)F | inactive | 
CCOP(=S)(OCC)SCSCC |  | 81.3 µM (active) and 23.2 µM (active)
O=S(=O)(c1ccc(O)cc1)c1ccc(O)cc1 | inactive | 
O=C(O)C(F)(F)C(F)(F)C(=O)O | inactive | 
O=C(O)C(F)(OC(F)(F)C(F)(F)C(F)(F)F)C(F)(F)F (configuration not stated) | inactive | 
CCCCC(CC)COC(=O)c1c(Br)c(Br)c(Br)c(Br)c1C(=O)OCC(CC)CCCC (configuration not stated) | inactive | 
c1ccc(OP(Oc2ccccc2)Oc2ccccc2)cc1 | inactive | 
c1cc2c3c(cccc3c1)CC2 | inactive | 
OCC(F)(F)OC(F)(F)C(F)(F)OC(F)(F)C(F)(F)OC(F)(F)CO | inactive | 
CO/N=C(/C(=O)OC)c1ccccc1COc1ccccc1C |  | 0.857 µM (active)
CC(C)(C)c1ccccc1OP(=O)(Oc1ccccc1)Oc1ccccc1 | inactive | 24.3 µM (active)
C=CC(=O)OCC(F)(F)C(F)F |  | 4.45 µM (active)
O=C(O)C(F)(F)OC(F)(F)C(F)(F)OC(F)(F)C(=O)O | inactive | 
O=P(Oc1ccccc1)(Oc1ccccc1)Oc1ccccc1 | inactive | 
CC(O)C(F)(F)C(F)(F)F (configuration not stated) | inactive | 

Biological target: Estrogen receptor (Homo sapiens) (UniProt P03372)
Test: CCTE_Deisenroth_AIME_384WELL_LUC_Shift: CCTE's 384-well Estrogen Receptor Transactivation Assay with AIME metabolic competence data shift (ERTA luciferase; difference in metabolism positive and negative), Deisenroth Lab (AID 2284041; active = hit-call score of the fitted dose curve at least 0.9, where 1 is the maximum; inactive = score below 0.9;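 also: shift is response with S9 minus without S9 so positive means metabolism raised ER signal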)
Procedure, shortened: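 Test chemicals (0.002–200 uM, 10-point) were pre-incubated 2 h with alginate microspheres containing phenobarbital/beta-naphthoflavone-induced male Sprague Dawley rat liver S9 or water, then medium was transferred to VM7Luc4E2 cells for 24 h luciferase readout; shift = S9-positive minus S9-negative normalized response.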

Compound | outcome | AC50
OCC1CO1 (configuration not stated) | inactive | 
c1nc[nH]n1 | inactive | 
COC(N)=O | inactive | 
Nc1cc2c3c(c1)C(c1ccccc1)=N[C@@H](NC(=O)c1cccnc1)C(=O)N3CC2 |  | 39.4 µM (active)
CCC(C)(C)c1ccc(O)cc1 |  | 0.0296 µM (active)
CCCCOCC1CO1 (configuration not stated) |  | 8.76 µM (active)
COCCOCCO | inactive | 
CCOS(=O)(=O)OCC | inactive | 
c1ccc(OP(Oc2ccccc2)Oc2ccccc2)cc1 |  | 60.5 µM (active)
CCCCc1ccc(O)cc1 | inactive | 
O=c1ssc(Cl)c1Cl | inactive | 
ClC(Cl)c1ccccc1 | inactive | 
CCCCOCCOP(=O)(OCCOCCCC)OCCOCCCC | inactive | 
CCCN(CCC)c1c([N+](=O)[O-])cc(C(C)C)cc1[N+](=O)[O-] | inactive | 
CCCCN(CCCC)SN(C)C(=O)Oc1cccc2c1OC(C)(C)C2 | inactive | 
O=C(O)CF | inactive | 
CC(C)(C)OOC(C)(C)C | inactive | 
Nc1ccc(Cl)cc1 | inactive | 
Cc1cccc(N)c1 | inactive | 
